Experimental findings from the supplement of paper PMC8728848 are described below.

About 410 targets per protein were measured; listed, in parts, are those with the strongest signals and a random draw of the rest.

Common to all, as to experiment: glycan array binding signal (z-score within array); higher = stronger binding
Details in all cases: glycan notation: IUPAC condensed, linker removed

In test [1] the target is Neu5Ac(a2-6)Gal(b1-4)GlcNAc6S. A digest of the protocol: (§1)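 Glycan array binding is given as a within-array Z-score, which can be read as non-binding when negative. The arrays, 3228 of them, came from the Consortium for Functional Glycomics database and were retained only where the protein sequence was available. Z-scores were averaged across arrays of the same protein sequence at different concentrations or buffers and across linkers.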

The target of test [2] is Neu5Ac(a2-8)Neu5Ac(a2-3)[GalNAc(b1-4)]Gal(b1-4)Glc. An outline of the steps: as §1
For test [3], the target named is Neu5Ac(a2-8)Neu5Ac(a2-8)Neu5Ac. A digest of the protocol: as §1
The target of test [4] is Neu5Gc(a2-3)Gal(b1-3)[Fuc(a1-4)]GlcNAc. A digest of the protocol: as §1
In test [5] the target is Fuc(a1-2)Gal(b1-3)GlcNAc(b1-3)Gal(b1-4)Glc. An outline of the steps: as §1
Test [6] deals with Fuc(a1-2)[Gal(a1-3)]Gal(b1-3)GlcNAc. An outline of the steps: as §1
The target of test [7] is Fuc(a1-2)[Gal(a1-3)]Gal(b1-4)Glc. A digest of the protocol:
as §1

The target of test [8] is Gal(b1-3)Gal(b1-4)GlcNAc. A digest of the protocol: as §1
For test [9], the target named is Gal(b1-3)GalNAc. An outline of the steps: as §1
The target in test [10] is Gal(b1-4)GalNAc(b1-3)[Fuc(a1-2)]Gal(b1-4)GlcNAc. An outline of the steps: as §1
Test [11] addresses Gal(b1-4)GlcNAc(b1-3)Gal(b1-4)GlcNAc. An outline of the steps: as §1
Test [12] addresses Gal3S(b1-3)GlcNAc. A digest of the protocol:
as §1

In test [13] the target is Gal6S(b1-4)Glc6S. An outline of the steps:
as §1

Test [14] concerns the target Gal6S(b1-4)GlcNAc. An outline of the steps:
as §1

In test [15] the target is GalNAc(b1-3)Gal. An outline of the steps:
as §1

For test [16], the target named is GlcNAc(b1-4)GlcNAc. An outline of the steps: as §1
The target in test [17] is Man(a1-2)Man(a1-3)Man. An outline of the steps: as §1
Test [18] addresses Man(a1-2)Man(a1-3)[Man(a1-2)Man(a1-6)]Man(a1-6)[Man(a1-2)Man(a1-2)Man(a1-3)]Man(b1-4)GlcNAc(b1-4)GlcNAc. An outline of the steps: as §1
The target of test [19] is Neu5Ac(a2-3)Gal(b1-3)GlcNAc. A digest of the protocol:
as §1

Test [20] concerns the target Neu5Ac(a2-3)Gal(b1-3)GlcNAc(b1-3)Gal(b1-3)GlcNAc. An outline of the steps:
as §1

Test [21] addresses Neu5Ac(a2-3)Gal(b1-3)[Fuc(a1-4)]GlcNAc. An outline of the steps:
as §1

Test [22] concerns the target Neu5Ac(a2-3)Gal(b1-3)[Neu5Ac(a2-3)Gal(b1-4)]GlcNAc. An outline of the steps: as §1
Test [23] addresses Neu5Ac(a2-3)Gal(b1-4)GlcNAc(b1-3)Gal(b1-4)GlcNAc(b1-3)Gal(b1-4)GlcNAc. A digest of the protocol: as §1
The target in test [24] is Neu5Ac(a2-3)Gal(b1-4)GlcNAc(b1-3)Gal(b1-4)[Fuc(a1-3)]GlcNAc. A digest of the protocol: as §1
Test [25] addresses Neu5Ac(a2-3)Gal6S(b1-4)[Fuc(a1-3)]GlcNAc. An outline of the steps:
as §1

Test [26] deals with Neu5Ac(a2-3)GalNAc. An outline of the steps:
as §1

In test [27] the target is Neu5Ac(a2-6)Gal(b1-4)GlcNAc. An outline of the steps:
as §1

Test [28] addresses Neu5Ac(a2-6)Gal(b1-4)GlcNAc(b1-2)Man(a1-6)[GlcNAc(b1-2)Man(a1-3)]Man(b1-4)GlcNAc(b1-4)GlcNAc. A digest of the protocol:
as §1

For test [29], the target named is Neu5Ac(a2-6)Gal(b1-4)GlcNAc(b1-3)Gal(b1-4)GlcNAc. An outline of the steps:
as §1

The target in test [30] is Neu5Gc(a2-6)GalNAc. A digest of the protocol: as §1

B1: DGL (Dioclea grandiflora), P08902 (protein)
chain: ADTIVAVELDSYPNTDIGDPNYPHIGIDIKSIRSKSTARWNMQTGKVGTVHISYNSVAKRLSAVVSYSGSSSTTVSYDVDLNNVLPEWVRVGLSATTGLYKETNTILSWSFTSKLKTNSIADENSLHFSFHKFSQNPKDLILQGDAFTDSDGNLELTKVSSSGDPQGNSVGRALFYAPVHIWESSAVVASFDATFTFLIKSPDREPADGITFFIANTDTSIPSGSGGRLLGLFPDAN
As for B1, the “glycan array binding signal (z-score)” value in test [1] was -0.179; in test [2], -0.178; in test [3], -0.175; in [4], -0.179.

B2: mLPHN-1 (Mus musculus), Q80TR1 (protein)
chain: MARLAAALWSLCVTTVLVTSATQGLSRAGLPFGLMRRELACEGYPIELRCPGSDVIMVENANYGRTDDKICDADPFQMENVQCYLPDAFKIMSQRCNNRTQCVVVAGSDAFPDPCPGTYKYLEVQYDCVPYIFVCPGTLQKVLEPTSTHESEHQSGAWCKDPLQAGDRIYVMPWIPYRTDTLTEYASWEDYVAARHTTTYRLPNRVDGTGFVVYDGAVFYNKERTRNIVKYDLRTRIKSGETVINTANYHDTSPYRWGGKTDIDLAVDENGLWVIYATEGNNGRLVVSQLNPYTLRFEGTWETGYDKRSASNAFMVCGVLYVLRSVYVDDDSEAAGNRVDYAFNTNANREEPVSLAFPNPYQFVSSVDYNPRDNQLYVWNNYFVVRYSLEFGPPDPSAGPATSPPLSTTTTARPTPLTSTASPAATTPLRRAPLTTHPVGAINQLGPDLPPATAPAPSTRRPPAPNLHVSPELFCEPREVRRVQWPATQQGMLVERPCPKGTRGIASFQCLPALGLWNPRGPDLSNCTSPWVNQVAQKIKSGENAANIASELARHTRGSIYAGDVSSSVKLMEQLLDILDAQLQALRPIERESAGKNYNKMHKRERTCKDYIKAVVETVDNLLRPEALESWKDMNATEQVHTATMLLDVLEEGAFLLADNVREPARFLAAKQNVVLEVTVLNTEGQVQELVFPQEYPSENSIQLSANTIKQNSRNGVVKVVFILYNNLGLFLSTENATVKLAGEAGTGGPGGASLVVNSQVIAASINKESSRVFLMDPVIFTVAHLEAKNHFNANCSFWNYSERSMLGYWSTQGCRLVESNKTHTTCACSHLTNFAVLMAHREIYQGRINELLLSVITWVGIVISLVCLAICISTFCFLRGLQTDRNTIHKNLCINLFLAELLFLVGIDKTQYEVACPIFAGLLHYFFLAAFSWLCLEGVHLYLLLVEVFESEYSRTKYYYLGGYCFPALVVGIAAAIDYRSYGTEKACWLRVDNYFIWSFIGPVSFVIVVNLVFLMVTLHKMIRSSSVLKPDSSRLDNIKSWALGAIALLFLLGLTWAFGLLFINKESVVMAYLFTTFNAFQGVFIFVFHCALQKKVHKEYSKCLRHSYCCIRSPPGGTHGSLKTSAMRSNTRYYTGTQSRIRRMWNDTVRKQTESSFMAGDINSTPTLNRGTMGNHLLTNPVLQPRGGTSPYNTLIAESVGFNPSSPPVFNSPGSYREPKHPLGGREACGMDTLPLNGNFNNSYSLRSGDFPPGDGGPEPPRGRNLADAAAFEKMIISELVHNNLRGASGGAKGPPPEPPVPPVPGVSEDEAGGPGSADRAEIELLYKALEEPLLLPRAQSVLYQSDLDESESCTAEDGATSRPLSSPPGRDSLYASGANLRDSPSYPDSSPEGPNEALPPPPPAPPGPPEIYYTSRPPALVARNPLQGYYQVRRPSHEGYLAAPSLEGPGPDGDGQMQLVTSL
B2: the “glycan array binding signal (z-score)” value is 0.213 in test [5]; 15.8 in test [6]; -0.219 in test [7]; 0.16 in [8]; 0.025 in [9]; 1.66 in test [10]. Moreover, the “glycan array binding signal (z-score)” value in test [11] was -0.105; in test [12], 2.08; in test [13], 1.13; in test [14] it was 1.27; in [15], 0.793; in test [16] it was -0.282. The “glycan array binding signal (z-score)” value was -0.173 in test [17]; 0.551 in test [18]; 0.014 in [19]; -0.317 in [20]; 0 in test [21]; -0.26 in [22]. The “glycan array binding signal (z-score)” value in test [23] is -0.433; in test [24], -0.402; in test [25], -0.065; in test [26], 0.587; in test [27], 0.157; in test [28], -0.261. The “glycan array binding signal (z-score)” value in test [29] is -0.422; in [30], 1.3.
